Data: PubChem BioAssay AID1117319 (Southern Research Institute, 2015)
The whole screen tested about 260,000 compounds, of which about 1,500 (0.58%) were called active. About 5% were inconclusive and are not listed.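 Rule for the calls: active = inhibition above a set limit at one or more doses, reproduced on every date tested; inconclusive = results disagree between test dates, or hit never tested in dose response; inactive = the rest.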 Only a sample is shown. Measured potencies and affinities stand elsewhere.

molecular target: Virion infectivity factor (Human immunodeficiency virus type 1 group M subtype B (isolate BH10)) + Virion infectivity factor (Human immunodeficiency virus type 1 group M subtype B (isolate BRU/LAI)) + Virion infectivity factor (Human immunodeficiency virus type 1 group M subtype B (isolate PCV12)) + Virion infectivity factor (Human immunodeficiency virus type 1 group M subtype B (isolate HXB2)) + DNA dC->dU-editing enzyme APOBEC-3G (Homo sapiens) (UniProt P69720+P69721+P69722+P69723+Q9HC16); experiment: inhibitors of Vif binding to APOBEC3G peptide, primary screen, biochemical, TR-FRET, GST-Vif 1-94, biotin-A3G peptide, dose response retest (AID 1117319); settings: stronger effect = higher value;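 note: Vif residues 1-94 fused to GST binding biotinylated APOBEC3G peptide 110-148; 0% = full assay without inhibitor and 100% = GST in place of GST-Vif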

inhibition, inactive:
CCCC1=NN2C(=N)/C(=C\c3cc(C)n(-c4cccc(C)c4)c3C)C(=O)N=C2S1 -10.2%
N=C1/C(=C\c2ccc(SCc3ccccc3)o2)C(=O)N=C2SC(CC(=O)N3CCOCC3)=NN12 18.9%
CCC1=NN2C(=N)/C(=C/c3c(C)nn(-c4ccccc4)c3Cl)C(=O)N=C2S1 6.74%
CCC1=NN2C(=N)/C(=C\c3cccn3-c3ccc(Cl)cc3)C(=O)N=C2S1 0.75%
N=C1/C(=C\c2ccc(SCc3ccccc3)o2)C(=O)N=C2SC=NN12 1.67%
N=C1/C(=C\c2ccc(OC(=O)c3ccco3)cc2)C(=O)N=C2SC=NN12 2.2%
CC1=NN2C(=N)/C(=C\c3ccc(SCc4ccccc4)o3)C(=O)N=C2S1 26.3%
CCC1=NN2C(=N)/C(=C\c3cccn3-c3ccc(C)c(C)c3)C(=O)N=C2S1 2.9%
CCn1c(C(=O)O)c(S(=O)(=O)c2ccc(Cl)cc2)c2ccccc21 -1.5%
Nc1nnc(SCC(=O)OCc2ccccc2)s1 11.6%
COc1ccc(CCNC(=O)CN2C(=O)NC(c3ccccc3)(c3ccccc3)C2=O)cc1 2.71%
COc1ccc(-c2csc(N(CCc3ccccc3)C(=O)COc3ccccc3)n2)cc1 -2.24%
O=C1CC(c2ccccc2)NC(=S)N1 (stereo unspecified) 0.02%
Cc1ccc(/C=c2\sc3n(c2=O)CN(c2cccc(Br)c2)CN=3)o1 27.7%
Cc1onc(-c2ccccc2)c1C(=O)N1CCN(c2ccc([N+](=O)[O-])cc2)CC1 -0.35%
O=C1N(Cc2cccc(Cl)c2)C[C@@H]2C[C@@H](c3c[nH]c4ccccc34)N3CCC[C@@]123 0.3%
Cc1ccc(C(=O)OCC(=O)NCc2ccccc2)cc1S(=O)(=O)N1CCCCC1 -8.21%
Cn1c(N2C(=O)CC(Cc3ccccc3)C2=O)nc2ccccc21 (stereo unspecified) -1.11%
O=C1NC(=O)C(=Cc2ccco2)S1 -2.41%
O=C1NC(=S)SC1=Cc1ccccc1Cl 1.68%
Cc1sc2ncn(-n3c(C)ccc3C)c(=O)c2c1C 5.69%
COc1ccccc1-n1c(CNC(=O)c2ccco2)nnc1SCC(=O)Nc1ccc(F)cc1 -4.03%
Cc1nc2[nH]c(=S)[nH]c(=O)c2nc1C 17.2%
O=c1[nH]c(=S)[nH]c2nccnc12 -0.53%
COc1cc(C(=O)Nc2c(C)cc(C)cc2C)c([N+](=O)[O-])cc1OC -0.83%
O=C(CCc1nnc(CCCCc2ccccc2)o1)N1CCCC(O)C1 (stereo unspecified) 20%
COc1cc(/C=N/NC(=O)CNc2n[nH]c(=O)[nH]c2=O)ccc1OCc1ccccc1 2.21%
O=C(CNc1n[nH]c(=O)[nH]c1=O)N/N=C/c1ccccc1 -4.54%
COc1ccc(C(CNC(=O)c2ccc(OCC3CCCO3)cc2)N2CCOCC2)cc1 (stereo unspecified) -4.51%
CCCn1c(NC(=O)CSCC(=O)Nc2cc(C)on2)nc2ccccc21 -0.74%
COc1ccc2nc3ccccc3nc2c1 0.36%
c1coc(-c2cnc3ccccc3n2)c1 -5.45%
c1coc(-c2nc3ccccc3s2)c1 1.82%
c1coc(-c2ncc[nH]2)c1 0.85%
COc1ccc2nc3c(nc2c1)CCCC3 -1.28%
c1coc(Cn2c(-c3ccco3)nc3ccccc32)c1 6.18%
S=c1nc(-c2ccco2)[nH][nH]1 6.53%
CCn1c(-c2ccco2)nc2ccccc21 0.82%
COc1ccc(N(C(=O)c2ccco2)C(C(=O)NC2CCCC2)c2ccco2)cc1OC (stereo unspecified) 0.94%
COc1ccccc1/C=C/C(=O)OCC(=O)NC(=O)NC1CCCC1 -1.97%
CCn1cc(Cl)c(C(=O)Nc2cccc(C(F)(F)F)c2)n1 -0.07%
CC1(C)CC(NC(=O)COc2ccc([N+](=O)[O-])cc2)CC(C)(C)N1 -0.99%
CC(C(=O)O/N=C(\N)c1cccnc1)c1ccc([N+](=O)[O-])cc1 (stereo unspecified) -1.85%
COc1cc(/C=C/C(=O)OCC(=O)c2ccc(S(=O)(=O)N3CCCCC3)cc2)cc(OC)c1OC -29.8%
Cc1ccc(OCCSc2nc(NC(C)C)nc(NC(C)C)n2)cc1 -8.83%
CC(C)(C)NC(=O)CN1CCN(C(=O)CCl)CC1 -2.69%
Cc1oc2ccc(O)c(CN3CCOCC3)c2c1C(C)O (stereo unspecified) -6.07%
COCCN1C(=O)CC(NNC(=O)c2ccc(S(=O)(=O)N3CCCC3)cc2)C1=O (stereo unspecified) 8%
CCCC(C)NC(=O)c1ccc(-c2ccccc2)cc1 (stereo unspecified) -5.95%
Nc1nnc(-c2ccco2)s1 15.6%
Nc1nc(-c2ccco2)cs1 -0.78%
CCOC(=O)c1cnc(-n2nc(C)cc2C)[nH]c1=O -8.45%
Cc1sc(-c2ccccn2)nc1OC(=O)c1ccc(Cl)c(Cl)c1 -6.3%
CN1CCc2nc3ccccc3c(C(=O)OCC(=O)N(CCC#N)c3ccccc3)c2C1 -5.14%
CC1CCCCC1NC(=O)COC(=O)c1ccc2ccccc2n1 (stereo unspecified) -3.73%
O=C(COC(=O)c1c2c(nc3ccccc13)/C(=C/c1cccc([N+](=O)[O-])c1)CCC2)NC1CCS(=O)(=O)C1 (stereo unspecified) 29.1%
CN(CCC#N)C(=O)COC(=O)c1nn(-c2ccccc2)c(=O)c2ccccc12 -3.88%
CCc1nc2ccccc2c(C(=O)OCC(=O)NC2CCCC2)c1C 4.22%
CC1CCCCC1NC(=O)COC(=O)c1c2c(nc3ccccc13)/C(=C\c1ccco1)CC2 (stereo unspecified) 4.28%
Cc1ccc(N(Cc2ccccc2)C(=O)c2cccc(S(=O)(=O)N3CC(C)OC(C)C3)c2)cc1 (stereo unspecified) 5.98%
CCCCc1nnc(NC(=O)Cc2ccc(S(=O)(=O)N3CCOCC3)s2)s1 -4.48%
